Source: the antibiotic and cytotoxicity screens of Wong et al. (2023)
In all, about 39,000 compounds went through this assay and about 3,300 (8.5%) were called active. The entries come from a sample that favours actives as a whole.

These compounds were tested on HepG2 (assay: cytotoxicity call (relative viability < 0.9)). Details: 10 µM.

| Compound | cytotoxicity call |
| --- | --- |
| NNC(=S)NCc1ccc(F)cc1 | inactive |
| C[C@@H]1CN([C@H](C)CO)C(=O)Cc2cc(NC(=O)Nc3ccc(C(F)(F)F)cc3)ccc2O[C@H]1CN(C)Cc1ccc(C(F)(F)F)cc1 | inactive |
| COc1nonc1NC(C)=O | inactive |
| C[C@H](CO)N1C[C@H](C)[C@H](CN(C)Cc2ccc(C(=O)Nc3ccccc3N)cc2)Oc2c(NC(=O)NC3CCCCC3)cccc2C1=O | active |
| CCCCCCCCCCCCCCCCCCCCCCO | active |
| COc1ccc(S(=O)(=O)N[C@@H]2CC[C@@H](CC(=O)N3CCN(c4ccccc4)CC3)O[C@@H]2CO)cc1 | inactive |
| COC(=O)[C@H](Cc1ccccc1)N1CC(/C=C/C2CC2)=C[C@@H]1[C@@H](O)CCn1cc(-c2ccc(C(=O)NO)s2)nn1 | inactive |
| C[C@@H]1CCCCO[C@@H](CN(C)Cc2ccc(C(=O)Nc3ccccc3N)cc2)[C@@H](C)CN([C@H](C)CO)C(=O)c2cc(NC(=O)NC3CCCCC3)ccc2O1 | inactive |
| CNc1ncnc2c1ncn2[C@@H]1O[C@H](CO)[C@@H](O)[C@H]1O | inactive |
| C[C@H]1CN([C@@H](C)CO)C(=O)c2cccc(NC(=O)c3ccncc3)c2O[C@@H]1CN(C)S(=O)(=O)c1cn(C)cn1 | inactive |
| C[C@H]1CN([C@@H](C)CO)S(=O)(=O)c2ccc(Br)cc2O[C@@H]1CN(C)C(=O)c1cnccn1 | inactive |
| C[C@@H]1CN([C@H](C)CO)C(=O)c2cc(NS(=O)(=O)c3ccc(Cl)cc3)ccc2O[C@@H](C)CCCCO[C@@H]1CN(C)CC1CCCCC1 | active |
| CNC(=O)Nc1ccc(S(N)(=O)=O)cc1 | inactive |
| C[C@@H]1CN([C@@H](C)CO)C(=O)c2cccc(NS(=O)(=O)c3ccc(Cl)cc3)c2O[C@H]1CN(C)Cc1ccc(-c2ccccc2)cc1 | inactive |
| C[C@H]1CN([C@@H](C)CO)C(=O)c2cc(NC(=O)CCCN(C)C)ccc2O[C@@H]1CN(C)Cc1ccc2c(c1)OCO2 | inactive |
| C[C@H]1CN([C@@H](C)CO)C(=O)Cc2cc(NC(=O)Nc3ccccc3)ccc2O[C@H]1CN(C)Cc1ccc(-c2ccccc2)cc1 | inactive |
| COc1ccc([C@H]([C@H](Cc2ccccc2)OC(C)=O)N(C[C@H](/C=C/c2ccccc2)OC(C)=O)[C@@H](Cc2ccccc2)C(OC)OC)cc1 | inactive |
| O=C(Nc1cc(C(F)(F)F)cc(C(F)(F)F)c1)Nc1c(Br)cc(Br)cc1-c1nn[nH]n1 | inactive |
| Cc1ccc(S(=O)(=O)Nc2ccc3c(c2)C(=O)N([C@@H](C)CO)C[C@@H](C)[C@@H](CN(C)Cc2ccc(C(=O)O)cc2)OCCCC[C@@H](C)O3)cc1 | inactive |
| O=[N+]([O-])c1ccc(/C=C/CN(C/C=C/c2ccc([N+](=O)[O-])cc2)CCCCNS(=O)(=O)c2cccc3cnccc23)cc1 | inactive |
| CC(=O)Oc1ccc(O)cc1 | active |

| Compound | cytotoxicity call |
| --- | --- |
| Cc1cccc(C)c1NC(=O)C1CCCCN1C.Cl (stereo unspecified) | inactive |
| COc1ccc(NC(=O)N(C)C[C@H]2OCCCC[C@H](C)Oc3ccc(NC(=O)C4CCCCC4)cc3C(=O)N([C@H](C)CO)C[C@@H]2C)cc1 | inactive |
| Cc1ccc(S(=O)(=O)N(C)C[C@@H]2OCCCC[C@H](C)Oc3ccc(NC(=O)CCC(F)(F)F)cc3C(=O)N([C@H](C)CO)C[C@H]2C)cc1 | inactive |
| C[C@@H]1CCCCO[C@H](CN(C)Cc2ccc(Cl)c(Cl)c2)[C@@H](C)CN([C@@H](C)CO)C(=O)c2cc(NC(=O)C3CCCCC3)ccc2O1 | active |
| COc1ccc(NC(=O)N(C)C[C@H]2Oc3c(NS(=O)(=O)c4cn(C)cn4)cccc3C(=O)N([C@@H](C)CO)C[C@H]2C)cc1 | inactive |
| C[C@@H]1CCCCO[C@@H](CN(C)C(=O)C2CCCCC2)[C@H](C)CN([C@@H](C)CO)C(=O)c2cc(NC(=O)c3ccncc3)ccc2O1 | inactive |
| Cc1noc(C)c1S(=O)(=O)N(C)C[C@@H]1OCCCC[C@H](C)Oc2ccc(NC(=O)Nc3cccc4ccccc34)cc2C(=O)N([C@H](C)CO)C[C@@H]1C | inactive |
| O=C(O)C[C@H]1Oc2ccccc2NC1=O | inactive |
| C[C@H](CO)N1C[C@H](C)[C@H](CN(C)C(=O)Nc2ccc(C(F)(F)F)cc2)OCCCC[C@H](C)Oc2ccc(NC(=O)c3ccncc3)cc2C1=O | inactive |
| Cc1ccc(S(=O)(=O)Nc2cccc3c2O[C@@H](CN(C)S(=O)(=O)c2ccc(F)cc2)[C@@H](C)CN([C@H](C)CO)C3=O)cc1 | inactive |
| C[C@@H]1CCCCO[C@@H](CN(C)C(=O)Nc2ccccc2)[C@H](C)CN([C@H](C)CO)C(=O)c2cc(NS(=O)(=O)c3ccc(F)cc3)ccc2O1 | active |
| C[C@@H]1CN([C@@H](C)CO)C(=O)CCCn2nncc2CO[C@H]1CN(C)C(=O)C1CC1 | inactive |
| C[C@@H]1CCCCO[C@H](CN(C)Cc2ccc3c(c2)OCO3)[C@@H](C)CN([C@H](C)CO)C(=O)c2cc(NC(=O)Nc3ccc(C(F)(F)F)cc3)ccc2O1 | active |
| COc1ccc(NC(=O)Nc2cccc3c2O[C@@H](CN(C)C(=O)Nc2ccc(C(F)(F)F)cc2)[C@H](C)CN([C@@H](C)CO)C3=O)cc1 | inactive |
| COc1ccccc1O | inactive |
| C[C@@H]1CCCCO[C@@H](CN(C)C)[C@H](C)CN([C@@H](C)CO)C(=O)c2cc(NC(=O)Nc3cccc4ccccc34)ccc2O1 | inactive |
| C[C@H](CO)N1C[C@H](C)[C@@H](CN(C)Cc2ccc(Oc3ccccc3)cc2)Oc2ccc(NS(=O)(=O)c3cccs3)cc2CC1=O | inactive |
| C[C@@H]1CCCCO[C@@H](CN(C)C(=O)Nc2ccc(C(F)(F)F)cc2)[C@@H](C)CN([C@H](C)CO)C(=O)c2cc(NS(=O)(=O)c3cn(C)cn3)ccc2O1 | inactive |
| C[C@@H](NC(=O)C[C@@H]1CC[C@@H](NC(=O)CN2CCOCC2)[C@@H](CO)O1)c1ccccc1 | inactive |
| C[C@@H]1CN([C@@H](C)CO)C(=O)c2cc(NC(=O)Cn3cnnn3)ccc2O[C@H]1CN(C)C(=O)Nc1cccc2ccccc12 | inactive |
